Compound activity deposited in PubChem by National Center for Advancing Translational Sciences (NCATS).
A selection: hits, their analogues and other compounds. The true share with any hit is near 7.8%.
VACV Venus inh: vaccinia inhibition (Venus reporter); Vaccinia virus Venus reporter expression, fluorescence; AID 720580; 330,000 compounds, 0.46% hits; Potency, µM (doses to about 36.5 µM), inactives show at the highest dose activity change, negative = inhibition, most hits filed as inhibitors; calls by dose curve; tested in A549 cells; note: potency is the fitted concentration of half-maximal effect; nearly all actives have a fitted effect of over 30% in size
MARV entry inh: blocks Marburg virus binding to or entry into cells; Potency, µM (titrated, usually from 37.8 µM), for inactives: at the top dose activity change, negative = inhibition, usual class: inhibitors; 300,000 compounds, 1.8% hits; Marburg virus pseudotyped entry inhibition, cell reporter; calls by dose curve; tested in HEK293 cells; note: potency is the fitted concentration of half-maximal effect
Vaccinia mCherry: vaccinia inhibition (mCherry reporter) | Vaccinia virus mCherry reporter infection, fluorescence | Potency, µM (titrated, usually from 36.5 µM), for inactives: at the top dose activity change, negative = inhibition, hits mostly inhibitors | AID 720579 | 310,000 compounds, 0.63% hits; calls by dose curve; tested in A549 cells; note: potency is the fitted concentration of half-maximal effect; nearly all actives have a fitted effect of over 35% in size
HCV inh: inhibitors of hepatitis C virus infection. Huh7.5.1 HCVcc-Cre infection, luciferase reporter, 44 h. Potency, µM (series often up to 41.8 µM), inactives show top-dose activity change, negative = inhibition, actives largely listed as inhibitors. 340,000 compounds, 3.4% hits; active = well fitted inhibition curve with a large enough effect; inconclusive = small, poorly fitted or top-dose-only effect, or another doubt; inactive = no such curve, though single readings can be large or run the other way; note: potency is the fitted concentration of half-maximal effect
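Antiviral activity was scored by luciferase reporter output from cells infected with HCVcc-Cre (~0.5 moi) in presence of compound, 44 h infection period, cells seeded 1,000/well 4 h prior.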
Lassa entry inh: blocks Lassa virus binding to or entry into cells; Lassa virus pseudotype entry inhibition, cell reporter; Potency, µM (doses to about 37.9 µM), for the others: at the top dose activity change, negative = inhibition, hits mostly inhibitors; 300,000 compounds, 1.2% hits; calls by dose curve; tested in HEK293 cells; note: potency is the fitted concentration of half-maximal effect; nearly all actives have a fitted effect of over 50% in size
HCMV antiviral: blocks human cytomegalovirus replication; HFF cells, HCMV-luciferase reporter, 72 h; stronger effect = lower value; activity change, negative = inhibition, % at 57.5 µM; 410,000 compounds, 4.5% hits; AID 1259415; in the data active = activity change below about -60%; inconclusive = no clear call, values can overlap the other calls; inactive = above about -39%
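Steps: HFFs plated, 16 h 37C; compounds added; HCMV-luciferase added to MOI 1 PFU/cell; 72 h 37C; OneGlo reagent, 5 min room temperature; luminescence read, normalized to controls.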
Numbers without * were called inactive; i = inactive; ? = inconclusive; / = not tested or not shown; ! = repeats disagree; [ ] = dose if it differs, or a comment. % is set by controls: 0 for no effect and ±100 for the full control effect.

SMILES | VACV Venus inh | MARV entry inh | Vaccinia mCherry | HCV inh | Lassa entry inh | HCMV antiviral
O=c1[nH]c(Cc2ccccn2)nc2scc(-c3ccccc3Cl)c12 | 20% | 8%[46.1 µM] | -18% | ? | -1%[46.1 µM] | -83*
Cc1ccc(C)c(/C=C/C(=O)c2ccccc(=O)c2O)c1 | ? | ? | 14µM* | ? | ? | -101*
CC1CCCCN1c1ncnc2ccccc12 (stereo not drawn) | -30% | ? | -7% | ? | ? | -88*
COc1ccc(CCNC(=O)CCN2C(=O)c3cccc4cccc(c34)C2=O)cc1OC | / | / | / | 9% | / | -13
Fc1ccc2nc(-c3ccccc3)ccc2c1 | -1% | / | 1% | / | / | 1
COC(=O)Nc1nc(C)c(C(=O)c2ccccc2)s1 | ? | ? | / | -14% | ? | 87
CCN(C)C(=O)C1=COC2=NC(=O)N(Cc3ccccc3)CCN12 | / | / | / | / | / | -3
COc1ccc(C2c3ccc4ccccc4c3Oc3ncn(CCCO)c(=N)c32)cc1OC (stereo not drawn) | -24%[7.34 µM] | ? | -6%[7.34 µM] | 13µM* | ? | -34
O=C(CSc1nc(-c2ccc(F)cc2)[nH]c1-c1ccc(F)cc1)Nc1ccc2c(c1)OCO2 | -18% | ? | -21% | / | ? | ?
CC(C)Oc1ccc(C(=O)NCC2Cc3cc(F)cc(-c4cnccn4)c3O2)cc1 (stereo not drawn) | 7% | / | -6% | / | / | /
O=C(COc1ccc([N+](=O)[O-])cc1)Nc1ccccc1N1CCCC1 | / | / | / | 5% | / | -64*
COCCN1CCN(C(=O)c2cnn(-c3nccc(-c4ccco4)n3)c2C2CC2)CC1 | 4% | / | 2% | / | / | /
Cc1ccc(NC(=O)c2nc[nH]c2C(=O)NC2CCN(C(=O)OC(C)(C)C)CC2)cc1 | ? | / | -11% | 3% | / | 9
COc1ccc(CNCCC(c2ccc(OC(C)C)cc2)C(C)C)cc1OC (stereo not drawn) | / | ? | / | 8.9µM* | 21µM* | -104*
Cn1c(SCc2cccc([N+](=O)[O-])c2)nc2ccccc2c1=O | ? | ? | ? | -25% | -19% | ?
CC1=Nc2cc(C(=O)NCC3CCCO3)ccc2Sc2ccc(C)cc21 (stereo not drawn) | / | / | / | 11% | / | -72*
Cc1cc(C)c2c(n1)sc1c(=O)n(-c3ccccc3C(F)(F)F)nnc12 | -5% | 1%[46.1 µM] | -8% | / | 15%[46.1 µM] | -4
COc1cccc(/C=N/NC(=O)c2c(C)nc3ccc(Br)cn23)c1O | / | 1.8µM* | / | 4.5µM* | 5.2µM* | /
CC(SCc1ccccc1)C(=O)N/N=C/c1cc2c(cc1Br)OCO2 (stereo not drawn) | -20% | ? | -26% | -26% | 23µM* | -39
CC1(C)CC(N2CCCCC2)=CC(=[N+]2CCCCC2)C1 | -1% | ? | -12% | ? | ? | -95*
CC(C)(C)c1ccc(S(=O)(=O)N[C@H]2CC[C@@H](n3cc(C(=O)N4CCCC4)nn3)CC2)cc1 | -23% | / | -22% | / | / | /
CN1CCc2nc(SCC(=O)OC(C)(C)C)c(C#N)cc2C1 | -18% | ? | ? | 4µM* | 2% | 136
Cc1nc(N2CCN(c3ccccn3)CC2)c2c(C)c(C(=O)Nc3c(C)cc(Br)cc3C)sc2n1 | / | / | / | ? | / | -21
Nc1nc(SCC(=O)Nc2cccc(F)c2)n[nH]1 | / | / | / | -1% | / | -100*
OC(c1cc(C(F)(F)F)nc2c(C(F)(F)F)cccc12)C1CCCCN1 (stereo not drawn) | ? | / | ? | ? | / | -99*
SMILES | VACV Venus inh | MARV entry inh | Vaccinia mCherry | HCV inh | Lassa entry inh | HCMV antiviral
Nc1nonc1-n1nnc(C(=O)N/N=C/c2ccc(O)cc2)c1CN1CCCCCC1 | -15% | / | i | 11% | / | -61*
COc1cc(C2CC(=O)c3c([nH]c(C(=O)OC4CCCC4)c3C)C2)cc(OC)c1OC (stereo not drawn) | ? | ? | ? | / | ? | -98*
CC1CC(C)C(=NNC(N)=O)C(C(O)CC2CCC(=O)NC2=O)C1 (stereo not drawn) | 7.9µM* | ? | ? | 10µM* | ? | ?
Cc1cccc(NC(=O)Nc2ccc([N+](=O)[O-])cc2)n1 | / | / | / | -11% | / | -62*
COC(=O)c1c(-c2ccc(OC)cc2)sc2ccc(N3CCOCC3)cc12 | -8% | / | ? | 13µM* | / | ?
Nc1cccc(C#Cc2ccc3c(c2)C(=O)/C(=C/c2ccsc2)O3)c1 | -7% | / | ? | 2.5µM* | / | 4
O/C(=C\c1ccc2ccccc2n1)c1ccncc1 | -20% | / | -5% | -21% | / | -101*
O=C(Cn1c(-c2cccs2)cc2ccccc21)N1CCN(c2ccc(Cl)cc2)CC1 | 2% | / | -1% | / | -4%[46.1 µM] | 14
Cc1ccc(NC2=C(NCCO)C(=O)c3ccccc3C2=O)cc1 | -26% | ? | ? | 5% | ? | 14
O=C(Cc1ccc(Cl)cc1Cl)Nc1ccc(OC(F)F)c(Cl)c1 | -21% | ? | -27% | ? | -3% | ?
COc1ccc(C(=O)NCCN2Cc3ccccc3OC(c3ccsc3)C2)c(OC)n1 (stereo not drawn) | 10% | / | -8% | / | / | /
Cc1sc2ncnc(N3CCC(C(=O)Nc4nc(-c5cccs5)cs4)CC3)c2c1C | -7% | 2.2µM* | -10% | ? | 4% | 16
Cc1ccccc1CN1CCc2nc(N3CCN(c4ncccn4)CC3)ncc2C1 | -18% | / | -12% | / | ? | -36
Cc1nn(CCCC(=O)Nc2cc(Oc3ccccc3)cc([N+](=O)[O-])c2)c(C)c1[N+](=O)[O-] | ? | ? | ? | ? | 4% | 3
CCOC(=O)c1ccc(NC(=O)CCc2nc(-c3ccccc3)no2)cc1 | -28% | ? | -24% | ? | ? | -3
CC1NC(=O)NC1CCCCCC(=O)Nc1ccc(F)cc1 (stereo not drawn) | -16% | ? | -2% | 10% | 1% | 23
CSc1nn(CC(=O)Nc2cc(C)ccc2C)c(N)c1S(=O)(=O)c1ccccc1 | -15% | / | -6% | / | ? | ?
C1CCC(N=C(NC23CC4CC(CC(C4)C2)C3)N2CCOCC2)CC1 | / | 10µM* | / | / | -33% | /
CCN=c1sc2ccccc2n1CC(O)COc1ccccc1 (stereo not drawn) | -27% | -25% | / | 13µM* | -4% | ?
CCc1ccc(-n2nnc(-c3nc(-c4cccs4)no3)c2N)cc1 | -13% | / | -7% | / | ? | 72
Cn1cnc(S(=O)(=O)N2CCC(C(=O)Nc3ccc(F)cc3F)CC2)c1 | -7% | / | -7% | / | 4%[46.1 µM] | -19
COc1ccc(CC(=O)N2CCN(c3cccc(C)c3C)CC2)cc1 | / | / | / | -27% | / | 10
COc1ccccc1NC(=O)CSc1nnc(COc2ccc(Cl)cc2)n1Cc1ccco1 | / | -16% | / | 11µM* | -9% | 28
COc1cc(OC)c2c(-c3ccccc3)cc(=O)oc2c1C(CC(=O)N1CCOCC1)c1ccc(N(C)C)cc1 (stereo not drawn) | -20% | / | -10% | -17% | / | 7
COC(=O)c1ccc2nc(-c3ccccc3)c(Cc3cccc(Cl)c3)n2c1 | / | / | / | / | / | 64
COc1ccc(OC)c2c(C)ccnc12 | -16% | / | -5% | / | / | /
